Experimental data as given in PubChem BioAssay AID2405 (Southern Research Specialized Biocontainment Screening …, 2010).
Activity calls are given as the source filed them. How the calls were made is not given here.

Assay: anti-RSV activity of probe candidates, cell-based (AID 2405)
Conditions: RSV cytopathic effect inhibition, HEp-2 cells, stronger effect = higher value; at 100 µM unless noted
In the case of `COc1ccc(-c2csc(N(C(=O)c3ccccc3Cl)C(C)C)n2)cc1`, the maximum inhibition is reported as 6.99% [at 25 µM] (inactive).
In the case of `CC1CCN(CCCNC(=O)c2cc3c(s2)-c2ccccc2OC3)CC1`, the maximum inhibition is reported as 3.42% [at 50 µM] (inactive).
For `COc1ccc(-c2csc(NC(=O)c3ccccc3Cl)n2)cc1`, the maximum inhibition was 2.47% [at 12.5 µM] (inactive).
In the case of `COc1ccc(-c2csc(N(CCCN(C)C)C(=O)c3ccccc3Cl)n2)cc1`, the maximum inhibition is reported as 0.91% [at 6.25 µM] (inactive).
With `O=C(Nc1nc(-c2ccccc2)cs1)c1ccccc1Cl` the maximum inhibition was 45.7% [at 12.5 µM] (inactive).
In the case of `O=c1c2cc(Cl)cc(Cl)c2nc2n1CCC2`, the maximum inhibition is reported as 5.87% (inactive).
In the case of `OC1c2cc(I)ccc2N=C2CCCN21` (stereo not drawn), the maximum inhibition is reported as 0.75% [at 50 µM] (inactive).
With `OC1c2cc(Br)ccc2N=C2CCCCCN21` (stereo not drawn) the maximum inhibition was 1.05% (inactive).
In the case of `O=C(CSc1nc2cccc(I)c2c(=O)n1-c1ccccc1)Nc1ccc2c(c1)CCC2`, the maximum inhibition is reported as 5.17% (inactive).
For `CC(=O)Nc1ccc2nc3n(c(=O)c2c1)CCC3`, the maximum inhibition was 1.57% [at 50 µM] (inactive).
In the case of `O=c1c2c(F)cccc2nc2n1CCC2`, the maximum inhibition is reported as 2.17% [at 0.39 µM] (inactive).
With `COc1ccc(-c2csc(N(Cc3ccccc3)C(=O)c3ccccc3Cl)n2)cc1` the maximum inhibition was 10.1% [at 25 µM] (inactive).
In the case of `O=C(CSc1nc2ccccc2c(=O)n1-c1ccc(F)cc1F)Nc1ccc(N2CCOCC2)cc1`, the maximum inhibition is reported as 1.49% (inactive).
